Results taken from ChEMBL document CHEMBL1157539, “Thousands of chemical starting points for antimalarial lead identification” (Nature, 2010).

Each compound was assayed on Plasmodium falciparum (assay: GSK_TCMDC: Inhibition of Plasmodium falciparum 3D7 in whole red blood cells, using parasite LDH activity as an index of growth. Test compounds present at 2uM).
Format: functional

Row | Structure (SMILES) | Inhibition [%]
1 | NC(=O)c1cccc(C(=O)Nc2cccc(-c3cccc(-c4nc5ccccc5[nH]4)c3)c2)c1 | 100
2 | c1ccc(CN2CCC(Nc3ccc(-c4c[nH]nc4-c4ccccn4)nc3)CC2)cc1 | 97
3 | CC[C@@]1(O)C(=O)OCc2c1cc1n(c2=O)Cc2c-1nc1cc3c(cc1c2CN1CCN(C)CC1)OCCO3.Cl | 98
4 | O=C(NCc1ccc(Cl)c(Cl)c1)c1ccc(C2CCCN(Cc3ccc4[nH]cnc4c3)C2)cc1 (stereo not given) | 100
5 | O=C(O)C(F)(F)F.O=c1ccc2ccc(F)c3c2n1CC3CN1CCC(NCc2cccc(-c3cccs3)c2)CC1 (stereo not given) | 100
6 | O=[N+]([O-])c1ccc2ncnc(Nc3ccc(F)c(Cl)c3)c2c1 | 100
7 | Fc1ccc2c(NN=Cc3ccc(Cl)cc3)ccnc2c1 | 100
8 | N=C(/N=C(/NCCCCCCN/C(=N\C(=N)Nc1ccc(Cl)cc1)N1CCCCC1)N1CCCCC1)Nc1ccc(Cl)cc1 | 100
9 | CC(C)Sc1ccc(Cl)cc1CON1C(=N)N=C(N)NC1(C)C.Cl | 93
10 | CCCC(=O)c1cnc2c(Oc3cc(Cl)ncn3)cccc2c1Nc1ccccc1C | 99
11 | CC1(CCCCN2CCC(Oc3ccc(F)cc3F)CC2)C(=O)Nc2ccccc21.Cl (stereo not given) | 99
12 | Cc1cccc2nc(-c3cccc(-c4ccc(CNCCNC(=O)c5ccnn5C)cc4)c3)[nH]c12.O=C(O)C(F)(F)F | 100
13 | Cc1cc(N2CCC(N(C)C)C2)nc(Nc2ccc(Cl)cc2)n1 (stereo not given) | 99
14 | COc1cc2nc(N3CCC(CNC(=O)c4ccc(-c5ccc(C(=O)N(C)C)cc5)c(OCCO)c4)CC3)nc(N)c2cc1OC | 96
15 | COc1ccc(-c2nc(NC(=O)CSc3ccccc3)sc2C)cc1 | 94
16 | O=C(Nc1ccc(Cl)cc1)c1cc(Cl)ccc1NC(=O)C1(c2ccc(Cl)cc2)CCCC1 | 85
17 | COc1ccc2[nH]cc(C3CCN(CCCCCNC(=O)c4ccc(-c5ccccc5)cc4)CC3)c2c1 | 96
18 | COc1ccc(CCn2c(=N)c(C(=O)NCc3ccc(C)cc3)cc3c(=O)n4ccccc4nc32)cc1 | 97
19 | CC(C)(C)c1ccc(CN2CCC(NC(=O)c3ccc(-c4cccc(C(F)(F)F)c4)s3)CC2)cc1.O=C(O)C(F)(F)F | 100
20 | CCOc1cc(C(=O)NCc2ccc(Cl)c(Cl)c2)ccc1-c1nc2cc(Cl)ccc2[nH]1 | 97

Row | Structure (SMILES) | Inhibition [%]
21 | O=C(Nc1ccc(-c2nc3ccccc3[nH]2)cc1)C1CCN(Cc2cccc(F)c2F)CC1 | 97
22 | CC(CN(C)C)C(=O)Nc1ccc(-c2ccc(-c3nc4cc(C(F)(F)F)ccc4[nH]3)cc2)cc1 (stereo not given) | 100
23 | Br.CC1(C)NC(N)=NC(=N)N1OCCSCCON1C(=N)N=C(N)NC1(C)C | 95
24 | CCCC(=O)NC(NC(=S)Nc1ccc([N+](=O)[O-])cc1)C(Cl)(Cl)Cl (stereo not given) | 93
25 | Clc1ccc(-c2cc(-c3csc(NCCN4CCOCC4)n3)on2)c(Cl)c1 | 97
26 | COc1ccc(C2CC(c3ccccc3O)=NN2C(=O)c2ccco2)cc1OC (stereo not given) | 96
27 | O=C(Nc1cccc(CN2CCN(C(=O)c3cccc(Cl)c3)CC2)c1)c1ccco1.O=C(O)C(F)(F)F | 96
28 | Oc1c(C(Nc2ccccn2)c2ccc(Cl)cc2Cl)ccc2cccnc12 (stereo not given) | 88
29 | Cc1cccc2nc(-c3ccc(-c4ccc(NC(=O)C(C)CN(C)C)cc4)s3)[nH]c12 (stereo not given) | 100
30 | COc1ccc(C(=O)CCC(=O)N(Cc2ccc(-c3ccc(CNCCc4ccc(S(C)(=O)=O)cc4)cn3)cc2)C2CC3CCC2C3)cc1F.O=C(O)C(F)(F)F (stereo not given) | 97
31 | COc1ccc(C(=O)COc2cccc(/C=C/C(=O)O)c2)cc1OC | 84
32 | COc1ccc(CNC2CCCC2)cc1-c1ccc(S(=O)(=O)NCCN2CCCC2)s1.O=C(O)C(F)(F)F | 96
33 | CCNc1cc(C(=O)N[C@@H](Cc2ccccc2)[C@H](O)CNCCCc2ccc(OC)cc2)cc(N2CCCC2=O)c1.O=C(O)C(F)(F)F | 99
34 | COc1ccc(-c2nonc2NC(=O)c2ccc(C(C)(C)C)cc2)cc1OC | 99
35 | CS(=O)(=O)Cc1cccc(Nc2ncc(Cl)c(Nc3cccnc3C(N)=O)n2)c1.Cl | 96
36 | Cl.NC1=NC(c2ccccc2)N(OCc2ccccc2)C(N)=N1 (stereo not given) | 96
37 | O=C(/C=C/c1ccc(Cl)c(Cl)c1)NCCCCCN1CCC(NC(=O)Nc2ccc(C(F)(F)F)cc2)C1 (stereo not given) | 100
38 | O=C(O)CCSSc1cccc[n+]1[O-] | 95
39 | O=C(Nc1ccc(OC(F)(F)F)cc1)Nc1ccc([N+](=O)[O-])cc1 | 100
40 | COc1ccc2ccc(F)c(CC(=O)N3CCOC(CNCc4cccc(-c5ccc(F)cc5)n4)C3)c2n1 (stereo not given) | 92

Each compound was assayed on Plasmodium falciparum (assay: GSK_TCMDC: Inhibition of Plasmodium falciparum Dd2 in whole red blood cells, using parasite LDH activity as an index of growth. Test compounds present at 2uM).
Format: functional

Row | Structure (SMILES) | Inhibition [%]
41 | NC(=O)c1cccc(C(=O)Nc2cccc(-c3cccc(-c4nc5ccccc5[nH]4)c3)c2)c1 | 78
42 | c1ccc(CN2CCC(Nc3ccc(-c4c[nH]nc4-c4ccccn4)nc3)CC2)cc1 | 23
43 | CC[C@@]1(O)C(=O)OCc2c1cc1n(c2=O)Cc2c-1nc1cc3c(cc1c2CN1CCN(C)CC1)OCCO3.Cl | 97
44 | O=C(NCc1ccc(Cl)c(Cl)c1)c1ccc(C2CCCN(Cc3ccc4[nH]cnc4c3)C2)cc1 (stereo not given) | 83
45 | O=C(O)C(F)(F)F.O=c1ccc2ccc(F)c3c2n1CC3CN1CCC(NCc2cccc(-c3cccs3)c2)CC1 (stereo not given) | 75
46 | O=[N+]([O-])c1ccc2ncnc(Nc3ccc(F)c(Cl)c3)c2c1 | 65
47 | Fc1ccc2c(NN=Cc3ccc(Cl)cc3)ccnc2c1 | 99
48 | N=C(/N=C(/NCCCCCCN/C(=N\C(=N)Nc1ccc(Cl)cc1)N1CCCCC1)N1CCCCC1)Nc1ccc(Cl)cc1 | 98
49 | CC(C)Sc1ccc(Cl)cc1CON1C(=N)N=C(N)NC1(C)C.Cl | 90
50 | CCCC(=O)c1cnc2c(Oc3cc(Cl)ncn3)cccc2c1Nc1ccccc1C | 85
51 | CC1(CCCCN2CCC(Oc3ccc(F)cc3F)CC2)C(=O)Nc2ccccc21.Cl (stereo not given) | 6
52 | Cc1cccc2nc(-c3cccc(-c4ccc(CNCCNC(=O)c5ccnn5C)cc4)c3)[nH]c12.O=C(O)C(F)(F)F | 100
53 | Cc1cc(N2CCC(N(C)C)C2)nc(Nc2ccc(Cl)cc2)n1 (stereo not given) | 17
54 | COc1cc2nc(N3CCC(CNC(=O)c4ccc(-c5ccc(C(=O)N(C)C)cc5)c(OCCO)c4)CC3)nc(N)c2cc1OC | 18
55 | COc1ccc(-c2nc(NC(=O)CSc3ccccc3)sc2C)cc1 | 31
56 | O=C(Nc1ccc(Cl)cc1)c1cc(Cl)ccc1NC(=O)C1(c2ccc(Cl)cc2)CCCC1 | 29
57 | COc1ccc2[nH]cc(C3CCN(CCCCCNC(=O)c4ccc(-c5ccccc5)cc4)CC3)c2c1 | 16
58 | COc1ccc(CCn2c(=N)c(C(=O)NCc3ccc(C)cc3)cc3c(=O)n4ccccc4nc32)cc1 | 16
59 | CC(C)(C)c1ccc(CN2CCC(NC(=O)c3ccc(-c4cccc(C(F)(F)F)c4)s3)CC2)cc1.O=C(O)C(F)(F)F | 96
60 | CCOc1cc(C(=O)NCc2ccc(Cl)c(Cl)c2)ccc1-c1nc2cc(Cl)ccc2[nH]1 | 4

Row | Structure (SMILES) | Inhibition [%]
61 | O=C(Nc1ccc(-c2nc3ccccc3[nH]2)cc1)C1CCN(Cc2cccc(F)c2F)CC1 | 51
62 | CC(CN(C)C)C(=O)Nc1ccc(-c2ccc(-c3nc4cc(C(F)(F)F)ccc4[nH]3)cc2)cc1 (stereo not given) | 93
63 | Br.CC1(C)NC(N)=NC(=N)N1OCCSCCON1C(=N)N=C(N)NC1(C)C | 81
64 | CCCC(=O)NC(NC(=S)Nc1ccc([N+](=O)[O-])cc1)C(Cl)(Cl)Cl (stereo not given) | 14
65 | Clc1ccc(-c2cc(-c3csc(NCCN4CCOCC4)n3)on2)c(Cl)c1 | 86
66 | COc1ccc(C2CC(c3ccccc3O)=NN2C(=O)c2ccco2)cc1OC (stereo not given) | 68
67 | O=C(Nc1cccc(CN2CCN(C(=O)c3cccc(Cl)c3)CC2)c1)c1ccco1.O=C(O)C(F)(F)F | 94
68 | Oc1c(C(Nc2ccccn2)c2ccc(Cl)cc2Cl)ccc2cccnc12 (stereo not given) | 60
69 | Cc1cccc2nc(-c3ccc(-c4ccc(NC(=O)C(C)CN(C)C)cc4)s3)[nH]c12 (stereo not given) | 98
70 | COc1ccc(C(=O)CCC(=O)N(Cc2ccc(-c3ccc(CNCCc4ccc(S(C)(=O)=O)cc4)cn3)cc2)C2CC3CCC2C3)cc1F.O=C(O)C(F)(F)F (stereo not given) | 34
71 | COc1ccc(C(=O)COc2cccc(/C=C/C(=O)O)c2)cc1OC | 28
72 | COc1ccc(CNC2CCCC2)cc1-c1ccc(S(=O)(=O)NCCN2CCCC2)s1.O=C(O)C(F)(F)F | 17
73 | CCNc1cc(C(=O)N[C@@H](Cc2ccccc2)[C@H](O)CNCCCc2ccc(OC)cc2)cc(N2CCCC2=O)c1.O=C(O)C(F)(F)F | 96
74 | COc1ccc(-c2nonc2NC(=O)c2ccc(C(C)(C)C)cc2)cc1OC | 73
75 | CS(=O)(=O)Cc1cccc(Nc2ncc(Cl)c(Nc3cccnc3C(N)=O)n2)c1.Cl | 97
76 | Cl.NC1=NC(c2ccccc2)N(OCc2ccccc2)C(N)=N1 (stereo not given) | 21
77 | O=C(/C=C/c1ccc(Cl)c(Cl)c1)NCCCCCN1CCC(NC(=O)Nc2ccc(C(F)(F)F)cc2)C1 (stereo not given) | 6
78 | O=C(O)CCSSc1cccc[n+]1[O-] | 0
79 | O=C(Nc1ccc(OC(F)(F)F)cc1)Nc1ccc([N+](=O)[O-])cc1 | 100
80 | COc1ccc2ccc(F)c(CC(=O)N3CCOC(CNCc4cccc(-c5ccc(F)cc5)n4)C3)c2n1 (stereo not given) | 1
